# Measured values published in PubChem BioAssay AID687030 (Broad Institute, 2013).
# Hit rate of the full screen: of about 1,400 compounds, about 10 (0.7%) were called active. No rule for the calls is given here. Only a sample is shown. Results with a measured potency or affinity are listed apart.
# Test: BHK-21 cell toxicity, dose response, cytotoxicity control, plate reader, cherry-pick samples (AID 687030);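 also: cells were exposed to compound for three days before reading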
# Conditions: BHK-21 cells; series mostly up to 19.5 µM; activity change, negative = toxicity: at the top concentration
row,SMILES,"activity change, negative = toxicity"
1,O=C(Nc1ccc(Cl)cc1)N(CCCN1CCOCC1)Cc1cccs1,-0.064% (inactive)
2,NC[C@H](Cc1ccccc1)NCCCCC1CCCCC1,5.93% (inactive)
3,CO[C@@H](CN(C)C(=O)c1cc(Cl)cc(Cl)c1)[C@H](C)CN(C(=O)Nc1ccc(F)cc1)[C@@H](C)CO,4.92% (inactive)
4,COc1cccc(CNC(=O)[C@H]2CCCN2C(=O)C2CCCN2C(=O)c2ccc(OC)c(F)c2)c1 (some centres not stated),5.15% (inactive)
5,CCCNC(=O)[C@H]1[C@H](CO)[C@H]2Cn3c(cccc3=O)[C@H]2N1Cc1ccccc1Cl,-3.48% [at 21 µM] (inactive)
6,COc1ccc(-c2sc3cc4c(cc3c2C#Cc2cncn2C)OCO4)cc1,-2.31% (inactive)
7,CC(=O)Nc1cccc(OCCCNC(=O)c2ccc(C(C)(C)C)cc2)c1,-2.02% (inactive)
8,CC(C)(C)c1ccc(C(=O)Nc2ccc3c(c2)C(=O)NC3=O)cc1,5.72% (inactive)
9,CN1C(=O)c2cc(NC(=O)NCc3ccccc3)ccc2OC[C@H]2O[C@H](CC(=O)NCC3CCCCC3)CC[C@H]21,-2.23% (inactive)
10,Cc1ccccc1OCCC(=O)OCC(=O)NCCc1ccc(S(N)(=O)=O)cc1,-0.913% (inactive)
11,C[C@H](CO)N1C[C@H](C)[C@@H](CN(C)Cc2ccc3c(c2)OCO3)OCCCC[C@H](C)Oc2ccc(N(C)C)cc2C1=O,2.33% (inactive)
12,CSc1ccccc1NC(=O)c1cc2c(=O)n3ccccc3nc2s1,2.33% (inactive)
13,CCN(CC)CCCNc1nc(C)cc(COC)c1C#N,-3.72% (inactive)
14,CCCCN(C(=O)c1ccc2c(c1)NC(=O)CS2)c1ccccc1,4.54% (inactive)
15,O=C(OCc1ccccc1)N1CCCC2CC1c1ccccc12 (configuration not stated),-1.75% (inactive)
16,COc1cccc(OC)c1C(=O)N1CCN(Cc2c[nH]c3ccccc23)CC1,-1.55% (inactive)
17,O=C(c1ccc(CNc2c(N3CCCC3)c(=O)c2=O)cc1)N1CCN(C2CCCCC2)CC1,-6.28% (inactive)
18,CCOc1ccccc1-c1nnc(CS(=O)(=O)c2ccccc2)o1,1.34% (inactive)
19,CCOC(=O)c1ccc(NC(=O)c2nc[nH]c2C(=O)NC2CCN(C(=O)OC(C)(C)C)CC2)cc1,1.41% (inactive)
20,Cc1cccc(N(C)c2cc(C)nc3nc(C)nn23)c1,-4.81% (inactive)
21,COCc1cccc(-c2csc(C(N)c3ccc(F)c(F)c3)n2)c1 (configuration not stated),-4.14% (inactive)
22,COc1ccc(S(=O)(=O)N2CCCCN3[C@H](CO)[C@H](c4ccc(C5=CCCC5)cc4)[C@@H]3C2)cc1,-2.71% (inactive)
23,COC(=O)c1ccc(NC(=O)C2CC3CCC2C3)cc1 (configuration not stated),-2.2% (inactive)

row,SMILES,"activity change, negative = toxicity"
1,COc1ccc(C2(C)CC(C)(C)Nc3ccccc32)cc1 (configuration not stated),0.418% (inactive)
2,CC(C)(O)C#Cc1ccc([C@@H]2[C@@H](CO)N3CCCCN(C(=O)c4ccc(F)cc4)C[C@@H]23)cc1,6.25% (inactive)
3,O[C@@H]1CN(Cc2cccs2)[C@@H](c2ccccc2)C[C@H]1n1cc(-c2ccc(F)cc2)nn1,3.94% (inactive)
4,COC(=O)c1c(NC(=O)CC2Sc3ccc(C(F)(F)F)cc3NC2=O)sc(C)c1C (configuration not stated),3.54% (inactive)
5,COC(=O)c1ccc2nc(-c3ccc(F)cc3)c(Cc3ccccc3OC)n2c1,4.29% (inactive)
6,CC(C)C(NS(=O)(=O)c1ccc2c(c1)C(C)(C)C(=O)N2C)C(=O)NCc1ccccc1Cl (configuration not stated),-2.05% (inactive)
7,COc1ccc2c3c(n(C)c2c1)[C@H](CO)N(C(=O)Nc1ccccc1F)CC31CN(C)C1,2.87% [at 21 µM] (inactive)
8,C[C@H]1CN([C@@H](C)CO)C(=O)c2cc(NC(=O)CCCN(C)C)ccc2O[C@@H]1CN(C)S(=O)(=O)c1ccc(Cl)cc1,11.6% [at 21 µM] (inactive)
9,Cc1ccccc1OCCCCN1CCCCC1,-3.74% (inactive)
10,Cc1ccc(SC[C@H](Cc2ccccc2)N2CC[C@@H](C)CCC2=O)cc1,13.1% [at 10 µM] (inactive)
11,CC(C)c1ccc(NC(=O)Nc2nc(C(N)c3ccccc3Cl)cs2)cc1 (configuration not stated),1.49% (inactive)
12,Cc1ccc(N(C)C(=O)N2CCN(S(=O)(=O)c3ccc(C)cc3)CC2)cc1,1.54% (inactive)
13,CCOC(=O)c1[nH]c2ccccc2c1NC(=O)c1ccc2c(c1)OCO2,-0.148% (inactive)
14,Cc1cccc(N(C(=O)Cn2nnc3ccccc32)C(C(=O)NC(C)(C)C)c2ccsc2)c1 (configuration not stated),-2.95% (inactive)
15,O=C(CNC(=O)N1CC(=O)Nc2ccccc21)NCc1ccc(F)cc1,0.609% (inactive)
16,Cc1noc(C)c1S(=O)(=O)N(C)C[C@H]1OCCCC[C@@H](C)Oc2ccc(NC(=O)Nc3ccc4c(c3)OCO4)cc2C(=O)N([C@@H](C)CO)C[C@H]1C,-2.3% (inactive)
17,CCOC(=O)c1[nH]c(C)c(C(=O)OCC(=O)N2CC(=O)Nc3ccccc32)c1C,-1.55% (inactive)
18,CC1CCCCN1CCCNC(=O)c1ccc2nc(N3CCCCC3)sc2c1 (configuration not stated),-1.24% (inactive)
19,CCOC(=O)c1sc(NC(=O)c2ccncc2)c(C#N)c1C,2.78% (inactive)
20,CC(C)C(=O)Nc1nnc(S(=O)(=O)N2CCc3ccccc32)s1,-1.38% (inactive)
21,Fc1ccc(CCN2CCN=C2Nc2ccccc2)cc1,-3.21% (inactive)
22,CCC(C)[C@H]1COCCS(=O)(=O)N1Cc1ccc(Br)cc1 (some centres not stated),-1.52% (inactive)
23,O=C(N[C@@H]1C=C[C@H](CC(=O)N2CCc3ccccc3C2)O[C@@H]1CO)C1CCC1,3.49% (inactive)

row,SMILES,"activity change, negative = toxicity"
1,COc1cc2cc(CCCOC(=O)CCC(=O)O)oc(=O)c2cc1OC,-0.198% (inactive)
2,CC1Cc2ccccc2N1S(=O)(=O)c1cnc(Cl)c(Br)c1 (configuration not stated),-8.32% (inactive)
3,O=C(O)c1cccc(-c2csc(C(O)c3ccc(F)c(F)c3)n2)c1 (configuration not stated),-1.2% (inactive)
4,O=C(O)c1ccccc1C(=O)NCc1c(Cl)cccc1Sc1ccc(Cl)cc1,2.35% (inactive)
5,COc1ccc(CCN2CC(C(=O)NCCc3cn[nH]c3)CCC2=O)cc1 (configuration not stated),-3.58% (inactive)
6,CNC(=O)C[C@H]1CC[C@@H]2[C@H](COc3ccc(NC(=O)c4ccc(F)c(F)c4)cc3C(=O)N2C)O1,2.5% [at 21 µM] (inactive)
7,COc1cc2c(cc1OC)CN(C(=O)CCOc1ccccc1C)CC2,1.41% (inactive)
8,N#Cc1cccnc1N1CCN(C(=O)c2ccccc2)CC1,-6.78% (inactive)
9,O=C(NCC[C@H]1CC[C@H](NS(=O)(=O)c2ccc(Oc3ccccc3)cc2)[C@@H](CO)O1)C1CC1,-1.83% (inactive)
10,CCCCCc1c(-c2ccccc2OC)ncn1CCc1ccccc1OC,-3.51% (inactive)
11,O=C(Nc1cccc(S(=O)(=O)N2CCCCCC2)c1)c1ccc2ccccc2n1,1.68% (inactive)
12,Cc1ccc(C(=O)O/N=C(\N)c2ccccn2)cc1,-4.24% (inactive)
13,CCc1nc2ccc(C(=O)N(CC)CCN(C)C)cn2c1N(C)C(=O)c1cccc(OC)c1,11% (inactive)
14,C[C@@H]1CN([C@@H](C)CO)C(=O)c2cc(NS(=O)(=O)c3ccc(Cl)cc3)ccc2O[C@@H](C)CCCCO[C@H]1CN(C)CC1CC1,-1.91% (inactive)
15,O=C(c1ccncc1)N1CCCC(N2CCN(c3cccc(C(F)(F)F)c3)CC2)C1 (configuration not stated),1.83% (inactive)
16,O=C(c1cc(C2CC2)on1)N1CCCC(N2CCN(c3cccc(C(F)(F)F)c3)CC2)C1 (configuration not stated),1.75% (inactive)
17,O=S(=O)(NCc1c(Cl)cccc1Oc1ccccc1)c1ccccc1,-4.45% (inactive)
18,CCOc1ccc(C(=O)NCC(=O)N2CCCCCCC2)cc1,-5.62% (inactive)
19,O=C(O)C[C@H]1C=C[C@@H](NC(=O)CCN2CCCCC2)[C@@H](CO)O1,6.26% (inactive)
20,CC1CCOC(c2coc3ccccc3c2=O)O1 (configuration not stated),-2.55% (inactive)
21,COc1ccc(Br)cc1[C@H]1[C@H]2C=CC[C@@H](C)[C@@H]2C(=O)N1Cc1ccccc1,4.79% (inactive)
22,O=C(Nc1cccc(-n2cnnn2)c1)C1CCCN(C(=O)Cc2cccc(Cl)c2)C1 (configuration not stated),1.47% (inactive)
23,CC(C)CN(C(=O)c1cc(Cl)nc2ccccc12)c1c(N)n(Cc2ccccc2)c(=O)[nH]c1=O,4.68% (inactive)

row,SMILES,"activity change, negative = toxicity"
1,O=C(O)[C@H]1[C@H](CO)[C@H]2Cn3c(ccc(/C=C/c4ccccc4)c3=O)[C@H]2N1C(=O)c1cnccn1,-3.31% (inactive)
2,CN(CC(=O)Nc1ccc(F)cc1)C(=O)COC(=O)c1nc(Cl)ccc1Cl,3.06% (inactive)
3,CC(C)(C)OC(=O)CNC(=O)c1[nH]cnc1C(=O)N[C@@H](Cc1ccccc1)C(=O)OC(C)(C)C,7.08% (inactive)
4,CCOc1ncccc1C(=O)NNC(=O)c1cccc(S(=O)(=O)Nc2ccccc2OC)c1,2.97% (inactive)
5,COc1cccc(N2CCN(C(=O)c3cccc(NC4=NC5CS(=O)(=O)CC5S4)c3)CC2)c1 (configuration not stated),-7.17% (inactive)
6,CC(=O)Nc1cccc2ncccc12,-1.27% (inactive)
7,COc1cc(NC(C)=O)c2ncccc2c1Br,7.72% (inactive)
8,OC(COC(c1ccc(F)cc1)c1ccc(F)cc1)CN1CCCC1 (configuration not stated),3.3% (inactive)
9,Cc1ccc(C(=O)Nc2ccc(CN3CCCCC3)cc2)c(C)c1,4.85% (inactive)
10,CN1CCC2CC1c1cc(-c3ccc(C(F)(F)F)cc3)ccc12 (configuration not stated),6.96% (inactive)
11,O=C(C[C@@H]1CC[C@H]2[C@@H](COC[C@@H](O)CN2Cc2cccc(Cl)c2)O1)N1CCOCC1,-4.37% (inactive)
12,O=C(C[C@H]1CC[C@H]2[C@@H](COC[C@@H](O)CN2Cc2cccc(C(F)(F)F)c2)O1)NCc1ccc(F)cc1,3.27% (inactive)
13,C[C@@H]1CCCCO[C@H](CN(C)S(=O)(=O)c2ccccc2)[C@@H](C)CN([C@@H](C)CO)C(=O)c2cc(NC(=O)CCCN(C)C)ccc2O1,1.9% (inactive)
14,COc1ccc(S(=O)(=O)N(C)C[C@@H]2Oc3ccc(NS(=O)(=O)c4ccccc4)cc3C(=O)N([C@H](C)CO)C[C@H]2C)cc1,3.26% (inactive)
15,CCNC(=O)C[C@H]1CC[C@H]2[C@@H](COC[C@H](O)CN2Cc2ccc(Cl)c(Cl)c2)O1,0.129% (inactive)
16,CCNC(=O)C[C@H]1CC[C@H]2[C@@H](COC[C@@H](O)CN2Cc2ccc(Cl)c(Cl)c2)O1,-6.91% (inactive)
17,CCC1CN(S(=O)(=O)c2ccc3c(c2)NC(=O)CC(=O)N3)c2cc(Cl)ccc2O1 (configuration not stated),1.53% (inactive)
18,Cc1cc(OCC(=O)NC(Cc2c[nH]c3ccc(O)cc23)C(=O)O)c2c(C)c(C)c(=O)oc2c1 (configuration not stated),1.75% (inactive)
19,COc1cccc(CNC(=O)[C@@H]2CCCN2C(=O)[C@H]2CCCCN2C(=O)c2ccc(Cl)cc2)c1,-5.85% (inactive)
20,CCCCn1c(N)c(N(CC)C(=O)c2cc(C)cc(C)c2)c(=O)[nH]c1=O,-0.06% (inactive)
21,CC(C)CCC(O)(c1ccccc1)C(CN1CCOCC1)c1ccccc1 (configuration not stated),0.142% (inactive)
22,C[C@@H]1CCCCO[C@H](CN(C)S(=O)(=O)c2ccc(Cl)cc2)[C@H](C)CN([C@H](C)CO)C(=O)c2cc(N(C)C)ccc2O1,3.31% (inactive)
23,C=CCOc1ccccc1CN1CCC(Cc2ccccc2)CC1,-7.66% (inactive)
